# Measured values: PubChem BioAssay
# Active and inactive are the calls of the source. Unless noted, no rule for the calls is given here.
# Columns and labels:
# [1] = A549 cell viability effects, profiling panel, calcein-AM fluorescence, 48 h, basal (AID 1162); conditions: higher = more signal; also: test concentration not given here
# [2] = adipocyte viability effects, profiling panel, cell-based, 3T3-L1 adipocytes, calcein-AM fluorescence, 48 h, basal (AID 1163); conditions: 3T3-L1 adipocytes viability, higher = more signal; also: test concentration not given here
# [3] = HepG2 cell viability effects, profiling panel, calcein-AM fluorescence, 48 h, basal (AID 1164); conditions: higher = more signal; also: test concentration not given here
# [4] = MM1S cell viability effects, profiling panel, calcein-AM fluorescence, 48 h, basal (AID 1165); conditions: higher = more signal;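 also: viability of MM1S multiple myeloma cells under basal unstimulated conditions; test concentration not given here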
# [5] = basal RPMI8226 viability, no added stimulus, profiling panel, cell-based, calcein-AM fluorescence, 48 h, PK04 Diversity Set (AID 1166); conditions: RPMI8226 myeloma viability, higher = more signal;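 also: cells grown under basal conditions without added stimulus; test concentration not given here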
# [6] = basal HepG2 mitochondrial membrane potential changes, profiling panel, cell-based, JC-1 fluorescence, 24 h, 100 nL compound (AID 1167); conditions: higher = more signal; also: test concentration not given here
# [7] = basal 3T3-L1 adipocyte mitochondrial potential changes, profiling panel, cell-based, JC-1 fluorescence, 3T3-L1 adipocytes, 24 h, 100 nL compound (AID 1168); conditions: JC-1 mitochondrial fluorescence, higher = more signal, called active from +8 up or from −8 down; also: test concentration not given here
# [8] = basal RPMI8226 mitochondrial membrane potential changes, profiling panel, cell-based, JC-1 fluorescence, 24 h, 100 nL compound (AID 1169); conditions: RPMI8226 myeloma, JC-1 mitochondrial potential fluorescence, higher = more signal; also: test concentration not given here
# [9] = basal MM1S mitochondrial membrane potential changes, profiling panel, cell-based, JC-1 fluorescence, 24 h, 100 nL compound (AID 1170); conditions: higher = more signal; also: test concentration not given here
# [10] = A549 lung cancer cell viability effects, profiling panel, resazurin fluorescence, 24 h, PK04 Diversity Set (AID 1171); conditions: higher = more signal, called active from +8 up or from −8 down; also: test concentration not given here
# [11] = HepG2 liver cancer cell viability effects, profiling panel, resazurin fluorescence, 24 h, PK04 Diversity Set (AID 1172); conditions: higher = more signal; also: test concentration not given here
# [12] = basal S. cerevisiae growth modulation, no modifier, primary screen, OD600, strain BY4716, 24 h, basal condition (AID 1173); conditions: OD600, 24 h, higher = more signal, called active from +8 up or from −8 down
# [13] = MM1S myeloma cell viability, profiling panel, resazurin fluorescence, basal, 24 h, PK04 Diversity Set (AID 1174); conditions: higher = more signal, called active from +8 up or from −8 down;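 also: MM1S multiple myeloma cell line; test concentration not given here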
# [14] = molecular target: Dihydroorotate dehydrogenase (quinone), mitochondrial (Plasmodium falciparum (isolate 3D7)) (UniProt Q08210); assay: PfDHODH enzyme inhibitors, primary screen, biochemical, C-terminal His tag, absorbance 600 nm (AID 1175); conditions: DCIP absorbance 600 nm, higher = more signal, called active from +8 up or from −8 down;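 also: recombinant parasite enzyme with a five histidine tag at its C terminus; test concentration not given here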
# Chain of Dihydroorotate dehydrogenase (quinone), mitochondrial (Plasmodium falciparum (isolate 3D7)) (Q08210 whole entry, looked up): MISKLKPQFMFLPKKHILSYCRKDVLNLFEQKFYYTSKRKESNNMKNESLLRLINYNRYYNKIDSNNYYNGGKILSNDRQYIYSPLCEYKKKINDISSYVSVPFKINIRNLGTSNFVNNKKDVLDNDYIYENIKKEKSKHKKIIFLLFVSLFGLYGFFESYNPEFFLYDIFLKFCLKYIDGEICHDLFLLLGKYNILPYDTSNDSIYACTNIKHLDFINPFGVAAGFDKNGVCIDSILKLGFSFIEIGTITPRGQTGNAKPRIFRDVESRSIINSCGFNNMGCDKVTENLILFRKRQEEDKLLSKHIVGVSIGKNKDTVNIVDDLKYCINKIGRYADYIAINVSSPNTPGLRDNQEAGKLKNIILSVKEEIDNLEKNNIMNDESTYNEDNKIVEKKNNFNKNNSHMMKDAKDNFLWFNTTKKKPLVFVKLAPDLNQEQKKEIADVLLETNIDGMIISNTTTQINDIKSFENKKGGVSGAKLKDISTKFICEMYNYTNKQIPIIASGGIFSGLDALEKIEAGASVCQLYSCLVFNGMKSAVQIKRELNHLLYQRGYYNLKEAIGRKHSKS
# [15] = P. aeruginosa biofilm formation inhibitors, primary screen, strain PAO1, LB-PBS medium, absorbance 600 nm (AID 1176); also: test concentration not given here; conditions: P. aeruginosa PAO1 growth/biofilm, A600, 12 h; higher = more signal
# [16] = S. cerevisiae RM11-1a growth modifiers, primary screen, strain RM11-1a, OD600, basal, 24 h (AID 1177); conditions: OD600, 24 h, higher = more signal, called active from +8 up or from −8 down;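 also: cultures grown under basal conditions with no added stressor; test concentration not given here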
# [17] = E. coli acrAB mutant growth effects, primary screen, E. coli filamentation inducers, strain DRC39, OD650, 24 h (AID 1178); conditions: higher = more signal, called active from +8 up or from −8 down;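 also: growth measured as culture turbidity by optical density at 650 nm; test concentration not given here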
# [18] = E. coli acrAB mutant growth effects, primary screen, E. coli filamentation inducers, strain DRC39, OD650, 48 h (AID 1179);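 also: screen aims at cell division blockers that make cells filament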; conditions: E. coli DRC39 delta-acrAB growth, higher = more signal, called active from +8 up or from −8 down
# [19] = RPMI8226 myeloma cell viability, profiling panel, resazurin fluorescence, basal, 24 h, PK04 Diversity Set (AID 1180); conditions: higher = more signal;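 also: RPMI8826 multiple myeloma cell line at 5000 cells per well; test concentration not given here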
# [20] = molecular target: E3 ubiquitin-protein ligase XIAP (Homo sapiens) (UniProt P98170); assay: XIAP binders, primary screen, biophysical, small-molecule microarray, fluorescence 635 nm (AID 1181); conditions: small-molecule microarray binding, higher = more signal;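 also: score merges 667 nm emission and signal to noise over triplicate slides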
# Chain of E3 ubiquitin-protein ligase XIAP (Homo sapiens) (P98170 whole entry, looked up): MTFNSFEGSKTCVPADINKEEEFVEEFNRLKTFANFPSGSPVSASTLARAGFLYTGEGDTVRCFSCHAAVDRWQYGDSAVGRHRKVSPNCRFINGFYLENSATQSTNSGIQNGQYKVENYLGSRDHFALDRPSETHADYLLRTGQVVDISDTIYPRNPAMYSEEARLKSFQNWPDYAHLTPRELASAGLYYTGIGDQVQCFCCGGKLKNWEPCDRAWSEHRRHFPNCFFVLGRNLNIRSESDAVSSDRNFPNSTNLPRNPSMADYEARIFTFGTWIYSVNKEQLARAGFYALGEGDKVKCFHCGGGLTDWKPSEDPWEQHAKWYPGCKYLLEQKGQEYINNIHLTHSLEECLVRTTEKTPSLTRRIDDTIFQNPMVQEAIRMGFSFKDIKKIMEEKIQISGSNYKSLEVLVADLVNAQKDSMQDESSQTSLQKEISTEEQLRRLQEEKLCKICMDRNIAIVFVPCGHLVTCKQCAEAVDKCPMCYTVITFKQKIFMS
SMILES,z-score [1],z-score [2],z-score [3],z-score [4],z-score [5],z-score [6],z-score [7],z-score [8],z-score [9],z-score [10],z-score [11],z-score [12],z-score [13],composite z-score [14],z-score [15],z-score [16],z-score [17],z-score [18],z-score [19],composite z-score [20]
C=CC[C@H](OC(=O)Nc1ccc(SC)cc1)c1ccc(OCCO)cc1,-0.542,-0.228,-0.91,-0.75,0.329,-1.68,-0.313 (inactive),-0.309,-0.227,0.631 (inactive),0.826,-3.71 (inactive),0.819 (inactive),-1.51 (inactive),0.119 (inactive),1.07 (inactive),-0.0217 (inactive),-0.254 (inactive),0.194,0.0264
CCC(CC)C(O)C1C=CC2C(=O)N(c3ccccc3)C(=O)C2N1Nc1ccc([N+](=O)[O-])cc1 (stereo not given),-0.878,-1.13,-0.172,0.486,-1.23,-2.25,-1.37 (inactive),0.523,-1.6,-0.517 (inactive),-0.536,0.593 (inactive),-0.89 (inactive),0.837 (inactive),0.862 (inactive),0.105 (inactive),-0.667 (inactive),-0.162 (inactive),-0.587,0.0855
COCCOC(=O)N1C(=O)[C@@]2(c3ccccc31)[C@H](c1ccc(OCCO)cc1)N1[C@H](c3ccccc3)[C@H](c3ccccc3)OC(=O)[C@H]1[C@@H]2C(=O)N1CCCCCCC1,0.246,0.0203,0.0373,-2.74,-0.846,-0.0288,-3.41 (inactive),-0.345,-0.899,0.0556 (inactive),1.11,0.492 (inactive),0.441 (inactive),0.132 (inactive),1.84 (inactive),2 (inactive),-0.965 (inactive),-0.618 (inactive),1.04,2.64
COC(=O)C1=CC(CCCO)=CC(C)N(Cc2cccc(OC(F)(F)F)c2)C=C1C(=O)OC (stereo not given),1.35,0.0937,0.966,0.403,0.286,1.12,0.612 (inactive),-0.0402,-0.645,-0.149 (inactive),0.0252,-1.78 (inactive),-0.0934 (inactive),-2.73 (inactive),0.227 (inactive),0.0728 (inactive),1.38 (inactive),1.21 (inactive),-0.123,0.365
CC1CC/C=C\[C@H]2OC34C=CCN(C(C)(C)C)C(=O)[C@H]3N(C(CO)C(C)C)C(=O)[C@@H]4C2C(=O)O1 (stereo not given in full),0.0643,0.385,-0.554,1.61,0.136,-0.976,-0.295 (inactive),-0.622,-0.516,-0.266 (inactive),-0.49,-0.154 (inactive),-0.34 (inactive),-6.62 (inactive),0.0251 (inactive),-0.472 (inactive),0.361 (inactive),0.338 (inactive),-0.375,0.0357
COc1ccc([Si](C)(C)[C@H]2[C@H](CCO)O[C@@]3(C(=O)N(Cc4ccc(N5C(=O)c6ccccc6Oc6ccccc65)cc4)c4ccccc43)[C@@H]2C)cc1,-0.573,0.56,-2.71,-2.79,-4.04,0.0142,0.821 (inactive),-1.01,-2.04,-2.45 (inactive),-1.49,0.884 (inactive),-3.52 (inactive),0.198 (inactive),2.72 (inactive),4.11 (inactive),1.78 (inactive),0.987 (inactive),-3.67,-0.115
Cc1cccc([C@H]2C[C@H]3C(Br)=C[C@@H]2C(=O)[C@]32CO2)c1,-0.798,0.0171,-1.24,-3.14,-2.72,-0.565,0.404 (inactive),-0.837,-0.262,-0.581 (inactive),-0.536,-12.1 (active),-0.423 (inactive),0.288 (inactive),0.142 (inactive),0.622 (inactive),0.906 (inactive),-0.0628 (inactive),-0.332,0.172
C=C(C)[C@@H]1CC=C(C(O)C2C=CC3C(=O)N(c4ccccc4)C(=O)C3N2Nc2ccc(C#N)cc2)CC1 (stereo not given in full),-0.391,-0.575,0.166,-0.331,0.0001,-2.47,-2.61 (inactive),-0.671,-0.641,-0.31 (inactive),-1.12,-0.111 (inactive),-0.591 (inactive),0.0143 (inactive),1.8 (inactive),0.556 (inactive),-0.688 (inactive),-0.906 (inactive),0.0852,0.169
COCCOC(=O)N1C(=O)[C@@]2(c3cc(C#CCC(C(=O)OC)C(=O)OC)ccc31)[C@H](c1ccc(OCCO)cc1)N1[C@H](c3ccccc3)[C@H](c3ccccc3)OC(=O)[C@H]1[C@@H]2C(=O)Nc1nc2ccccc2s1,0.705,0.694,0.278,-0.518,-0.312,-2.91,0.578 (inactive),-1.01,-1.29,0.108 (inactive),1.13,1.05 (inactive),0.814 (inactive),-1.53 (inactive),3.58 (inactive),3.24 (inactive),1.18 (inactive),0.901 (inactive),-1.15,0.0506
